Among all 5,700 compounds or so, about 85 (1%) were called active. Cut-off read from the data, not from the text of the source: active = p53-positive nuclei above about 36% (passing the limit was not always enough); inactive = the rest. Only a selection was taken, and actives are over-represented in it overall.

Experiment [1] in a line: p53 stabilisation in HPV-positive human cells, imaging, p53-positive nuclei imaging, 24 h, 48 h (AID 1508601). As to conditions: 24/48 h.
The target of experiment [2] is Cellular tumor antigen p53 (Homo sapiens) (UniProt P04637). The experiment is described as above. The note with it: 24/48 h, stronger effect = higher value.
Cellular tumor antigen p53 (Homo sapiens), sequence (P04637 whole entry, looked up): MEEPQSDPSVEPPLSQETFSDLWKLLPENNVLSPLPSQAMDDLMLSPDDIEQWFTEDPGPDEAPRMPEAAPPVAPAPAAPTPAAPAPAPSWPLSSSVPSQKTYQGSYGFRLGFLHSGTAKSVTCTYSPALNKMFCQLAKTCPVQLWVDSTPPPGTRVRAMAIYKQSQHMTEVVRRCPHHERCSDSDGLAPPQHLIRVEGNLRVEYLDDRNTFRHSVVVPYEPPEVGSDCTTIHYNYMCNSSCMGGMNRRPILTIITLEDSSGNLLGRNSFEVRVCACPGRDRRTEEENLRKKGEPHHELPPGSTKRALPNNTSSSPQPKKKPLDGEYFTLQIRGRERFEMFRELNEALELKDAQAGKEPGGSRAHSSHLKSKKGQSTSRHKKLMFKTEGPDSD
The mark [3] stands for this setting: measured here: cell number at 24 h, Library stock concentration: 10 mM.
Setting [4] is: measured here: cell number at 24 h, concentration not given here.
Setting [5] is: measured here: cell number at 48 h, Library stock concentration: 10 mM.
Setting [6] is: measured here: cell number at 48 h, concentration not given here.
Where [7] appears, read: Library stock concentration: 10 mM.
[8] abbreviates: measured here: p53 positive nuclei at 24 h, Library stock concentration: 10 mM.
[9] abbreviates: measured here: p53 positive nuclei at 24 h, concentration not given here.
The mark [10] stands for this setting: measured here: cell number at 24 h, Library stock concentration: 3.33 mM.
Setting [11] is: measured here: cell number at 48 h, Library stock concentration: 3.33 mM.
[12] abbreviates: Library stock concentration: 3.33 mM.
Where [13] appears, read: measured here: p53 positive nuclei at 24 h, Library stock concentration: 3.33 mM.

Take `CC[n+]1c(-c2ccccc2)c2cc(N)ccc2c2ccc(N)cc21`: the nuclei count, normalised in experiment [1] (measured here: cell number at 24 h, Library stock concentration: 500 nM) stood at 102%; in experiment [1] (measured here: cell number at 24 h, Library stock concentration: 1.5 uM) it was 108%; in experiment [1] (measured here: cell number at 24 h, Library stock concentration: 4.6 uM), 106%; in experiment [1] (measured here: cell number at 24 h, Library stock concentration: 13.7 uM), 111%; in experiment [1] (measured here: cell number at 24 h, Library stock concentration: 41 uM), 111%; in experiment [1] (measured here: cell number at 24 h, Library stock concentration: 123 uM), 102%. Besides, the nuclei count, normalised in experiment [1] (measured here: cell number at 24 h, Library stock concentration: 370 uM) was 117%; in experiment [1] (measured here: cell number at 24 h, Library stock concentration: 1.111 mM), 107%; in experiment [1] (measured here: cell number at 24 h, Library stock concentration: 3.333 mM) it was 105%; in experiment [1] (setting [3]), 83.1%; in experiment [1] (setting [4]), 104%; in experiment [1] (measured here: cell number at 48 h, Library stock concentration: 500 nM), 104%. Further, the nuclei count, normalised worked out at 109% in experiment [1] (measured here: cell number at 48 h, Library stock concentration: 1.5 uM); 106% in experiment [1] (measured here: cell number at 48 h, Library stock concentration: 4.6 uM); 109% in experiment [1] (measured here: cell number at 48 h, Library stock concentration: 13.7 uM); 109% in experiment [1] (measured here: cell number at 48 h, Library stock concentration: 41 uM); 99.5% in experiment [1] (measured here: cell number at 48 h, Library stock concentration: 123 uM); 104% in experiment [1] (measured here: cell number at 48 h, Library stock concentration: 370 uM). Further, the nuclei count, normalised is 99.7% in experiment [1] (measured here: cell number at 48 h, Library stock concentration: 1.111 mM); 98.5% in experiment [1] (measured here: cell number at 48 h, Library stock concentration: 3.333 mM); 75.3% in experiment [1] (setting [5]); 97.4% in experiment [1] (setting [6]). The p53-positive nuclei, normalised in experiment [2] (Library stock concentration: 500 nM) was 0.0282% (inactive); in experiment [2] (Library stock concentration: 1.5 uM) it was 0.101% (inactive); in experiment [2] (Library stock concentration: 4.6 uM), -0.0128% (inactive); in experiment [2] (Library stock concentration: 13.7 uM), -0.0168% (inactive); in experiment [2] (Library stock concentration: 41 uM), 0.329% (inactive); in experiment [2] (Library stock concentration: 123 uM), 3.12% (inactive). Besides, the p53-positive nuclei, normalised in experiment [2] (Library stock concentration: 370 uM) is 7.73% (inactive); in experiment [2] (Library stock concentration: 1.111 mM) it was 12.2% (inactive); in experiment [2] (Library stock concentration: 3.333 mM), 19.5% (inactive); in experiment [2] (setting [7]), 103% (active); in experiment [2] (concentration not given here), 34.3% (inactive); in experiment [2] (measured here: p53 positive nuclei at 24 h, Library stock concentration: 500 nM), 0.0668%. Also, the p53-positive nuclei, normalised is 0.166% in experiment [2] (measured here: p53 positive nuclei at 24 h, Library stock concentration: 1.5 uM); -0.00293% in experiment [2] (measured here: p53 positive nuclei at 24 h, Library stock concentration: 4.6 uM); -0.0711% in experiment [2] (measured here: p53 positive nuclei at 24 h, Library stock concentration: 13.7 uM); 0.21% in experiment [2] (measured here: p53 positive nuclei at 24 h, Library stock concentration: 41 uM); 1.53% in experiment [2] (measured here: p53 positive nuclei at 24 h, Library stock concentration: 123 uM); 4.81% in experiment [2] (measured here: p53 positive nuclei at 24 h, Library stock concentration: 370 uM). Further, the p53-positive nuclei, normalised in experiment [2] (measured here: p53 positive nuclei at 24 h, Library stock concentration: 1.111 mM) was 11.9%; in experiment [2] (measured here: p53 positive nuclei at 24 h, Library stock concentration: 3.333 mM), 38.2%; in experiment [2] (setting [8]) it was 127%; in experiment [2] (setting [9]) it was 45.3%.
For `CCCCC/C=C\C/C=C\C/C=C\C/C=C\CCCC(=O)N[C@H](C)COP(=O)(O)O`, the nuclei count, normalised in experiment [1] (setting [4]) amounted to 107%; in experiment [1] (setting [6]) it was 103%. Besides, the p53-positive nuclei, normalised is 0.124% (inactive) in experiment [2] (concentration not given here) and -0.0345% in experiment [2] (setting [9]).
Take `N#CC(OC1OC(COC2OC(CO)C(O)C(O)C2O)C(O)C(O)C1O)c1ccccc1` (centres undefined): the nuclei count, normalised in experiment [1] (setting [10]) was 95.4%; in experiment [1] (setting [11]), 89.1%. Also, the p53-positive nuclei, normalised is 0.141% (inactive) in experiment [2] (setting [12]) and -0.0206% in experiment [2] (setting [13]).
The matching figures for `Cc1ccc(-n2nccn2)c(C(=O)N2CCN(c3nc4cc(Cl)ccc4o3)CCC2C)c1` (centres undefined): 71.4%, 76.4%, 0.0905% (inactive) and -0.163%.
For `c1cc(N2CCNCC2)c2cnccc2c1`, the results for the nuclei count, normalised in experiment [1] (setting [4]) and in experiment [1] (setting [6]) were 95.9% and 98.3%, respectively. Besides, the figures for the p53-positive nuclei, normalised in experiment [2] (concentration not given here) and in experiment [2] (setting [9]) were -0.118% (inactive) and -0.041%, respectively.
The like results for `CN(C)C(=S)SSC(=S)N(C)C` were, in that order, 35.4%, 24.2%, 90.3% (active) and 108%.
Turning to `Cc1sc2c(c1C)C(c1ccc(Cl)cc1)=NC(CC(=O)Nc1ccc(O)cc1)c1nnc(C)n1-2` (centres undefined), the nuclei count, normalised in experiment [1] (measured here: cell number at 24 h, Library stock concentration: 80 uM) turned out to be 110%; in experiment [1] (measured here: cell number at 24 h, Library stock concentration: 400 uM) it was 120%; in experiment [1] (measured here: cell number at 24 h, Library stock concentration: 2 mM), 113%; in experiment [1] (setting [10]) it was 119%; in experiment [1] (setting [3]), 114%; in experiment [1] (measured here: cell number at 48 h, Library stock concentration: 80 uM), 108%. For the same molecule, the nuclei count, normalised in experiment [1] (measured here: cell number at 48 h, Library stock concentration: 400 uM) was 119%; in experiment [1] (measured here: cell number at 48 h, Library stock concentration: 2 mM), 111%; in experiment [1] (setting [11]) it was 117%; in experiment [1] (setting [5]) it was 109%. Besides, the p53-positive nuclei, normalised was 0.0544% (inactive) in experiment [2] (Library stock concentration: 80 uM); 0.0288% (inactive) in experiment [2] (Library stock concentration: 400 uM); 3.49% (inactive) in experiment [2] (Library stock concentration: 2 mM); 3.67% (inactive) in experiment [2] (setting [12]); 9.67% (inactive) in experiment [2] (setting [7]); 0.123% in experiment [2] (measured here: p53 positive nuclei at 24 h, Library stock concentration: 80 uM). In addition, the p53-positive nuclei, normalised in experiment [2] (measured here: p53 positive nuclei at 24 h, Library stock concentration: 400 uM) was found to be 0.712%; in experiment [2] (measured here: p53 positive nuclei at 24 h, Library stock concentration: 2 mM), 19.6%; in experiment [2] (setting [13]), 10.4%; in experiment [2] (setting [8]), 46.6%.
With `Cc1sc2c(c1C)C(c1ccc(Cl)cc1)=NC(CC(N)=O)c1nnc(C)n1-2` (centres undefined), the nuclei count, normalised amounted to 103% in experiment [1] (measured here: cell number at 24 h, Library stock concentration: 46 uM); 99.7% in experiment [1] (measured here: cell number at 24 h, Library stock concentration: 278 uM); 85.4% in experiment [1] (measured here: cell number at 24 h, Library stock concentration: 1.67 mM); 123% in experiment [1] (setting [10]); 90.1% in experiment [1] (setting [3]); 106% in experiment [1] (measured here: cell number at 48 h, Library stock concentration: 46 uM). For the same molecule, the nuclei count, normalised in experiment [1] (measured here: cell number at 48 h, Library stock concentration: 278 uM) came to 102%; in experiment [1] (measured here: cell number at 48 h, Library stock concentration: 1.67 mM) it was 87.7%; in experiment [1] (setting [11]), 122%; in experiment [1] (setting [5]), 84.3%. For the same molecule, the p53-positive nuclei, normalised is -0.111% (inactive) in experiment [2] (Library stock concentration: 46 uM); 0.158% (inactive) in experiment [2] (Library stock concentration: 278 uM); 12.8% (inactive) in experiment [2] (Library stock concentration: 1.67 mM); 3.31% (inactive) in experiment [2] (setting [12]); 25.8% (inactive) in experiment [2] (setting [7]); -0.0163% in experiment [2] (measured here: p53 positive nuclei at 24 h, Library stock concentration: 46 uM). For the same molecule, the p53-positive nuclei, normalised in experiment [2] (measured here: p53 positive nuclei at 24 h, Library stock concentration: 278 uM) was 0.11%; in experiment [2] (measured here: p53 positive nuclei at 24 h, Library stock concentration: 1.67 mM), 27%; in experiment [2] (setting [13]), 12.7%; in experiment [2] (setting [8]) it was 46.3%.

The record behind these values is PubChem BioAssay AID1508601 (ICCB-Longwood Screening Facility, Harvard Medical School, 2020).
